Test results as given in PubChem BioAssay AID1345085 (National Center for Advancing Translational Sciences (NCATS), 2018).
Results filed as inconclusive are left out. A number with no mark means an inactive call. Calls of active or inactive are those of the source. Calls come from the whole dose curve; as a rule, active = well fitted cell-killing curve with a large enough effect; inconclusive = small, poorly fitted or top-dose-only effect, or effect the other way; inactive = no such curve, though single readings can be large or run the other way.

Each compound was assayed on Tov-21-G (assay: Confirmatory qHTS for gynecologic anti-cancer compounds from libraries of approved drugs and bioactive compounds). Conditions: gynecologic cancer cell panel viability, ATPlite luminescence, 48 h; series mostly up to 57.7 µM; activity change, negative = viability loss: at the top concentration.
Procedure, shortened: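 Cells (1,000/well) were plated, left 16 h at 37 C/5% CO2, then given compound at 11 concentrations (1:3) from 57.5 uM to 0.977 nM for 48 h. ATPlite luminescence after 15 min at room temperature gave IC50 values.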
% is set by controls: 0 for no effect and ±100 for the full control effect; potency is the fitted concentration of half-maximal effect.
Note: nearly all actives have a fitted effect of over 55% in size.

SMILES | Potency | activity change, negative = viability loss
CCn1cc(-c2ccnc3[nH]c(-c4cccc(CN(C)C)c4)cc23)c(-c2ccc(NC(=O)N(C)C)cc2)n1 | 7.49 µM (active) | 
CC(C)C[C@H](NC(=O)[C@@H](NC(=O)c1cccc(-c2ccccc2)n1)[C@@H](C)O)B(O)O | 1.72 µM (active) | 
O=C(c1ccc(F)c(F)c1Nc1ccc(I)cc1F)N1CC(O)([C@@H]2CCCCN2)C1 | 9.68 µM (active) | 
CC1=C(CO)C(=O)O[C@@H]([C@@H](C)[C@H]2CC[C@H]3[C@@H]4C[C@H]5O[C@]56[C@@H](O)C=CC(=O)[C@]6(C)[C@H]4CC[C@]23C)C1 | 3.35 µM (active) | 
CCC(=O)N1CCN(c2ccc(-n3c(=O)ccc4cnc5ccc(-c6cnc7ccccc7c6)cc5c43)cc2C(F)(F)F)CC1 | 0.314 µM (active) | 
CCc1c2c(nc3ccc(O)cc13)-c1cc3c(c(=O)n1C2)COC(=O)[C@]3(O)CC | 1.09 µM (active) | 
O=C1N(c2ccccc2)c2ccccc2C1(Cc1ccncc1)Cc1ccncc1 |  | 18.7%
CCOc1cc2ncc(C#N)c(Nc3ccc(F)c(Cl)c3)c2cc1NC(=O)/C=C/CN(C)C | 2.17 µM (active) | 
O=C(CCCCCCNC(=O)c1cnc(N(c2ccccc2)c2ccccc2)nc1)NO | 21.7 µM (active) | 
CC(C)c1nn(-c2c(Cl)cccc2Cl)c2nc(Cc3ccc(OCCO)cc3)[nH]c(=O)c12 | 0.0863 µM (active) | 
NC1(c2ccc(-c3nc4ccn5c(=O)[nH]nc5c4cc3-c3ccccc3)cc2)CCC1 |  | -10.2%
CCN1CCN(Cc2ccc(Nc3ncc(F)c(-c4cc(F)c5nc(C)n(C(C)C)c5c4)n3)nc2)CC1 | 2.73 µM (active) | 
CC(=O)O[C@H]1C(=O)[C@@]2(C)[C@H]([C@H](OC(=O)c3ccccc3)[C@]3(O)C[C@H](OC(=O)[C@H](O)[C@@H](NC(=O)c4ccccc4)c4ccccc4)C(C)=C1C3(C)C)[C@]1(OC(C)=O)CO[C@@H]1C[C@@H]2O |  | 0.907% [at 11 µM]
CCN(CC)CCCC(C)Nc1c2ccc(Cl)cc2nc2ccc(OC)cc12 (centres undefined) | 30.6 µM (active) | 
Cc1nc(NC(=O)N2CCCC2C(N)=O)sc1-c1ccnc(C(C)(C)C(F)(F)F)c1 (centres undefined) | 10.9 µM (active) | 
CCS(=O)(=O)c1cccc(-c2cc(C(=O)NC3CCN(C)CC3)c(C)c3[nH]c4ncc(C)cc4c23)c1 | 1.5 µM (active) | 
COc1cc2c(Nc3ccc(NC(=O)c4ccccc4)cc3)ncnc2cc1OCCCN1CCOCC1 | 19.3 µM (active) | 
CNC(=O)c1ccccc1Nc1nc(Nc2ccc(N3CCOCC3)cc2OC)ncc1Cl | 3.85 µM (active) | 
C1CCC(C(CC2CCCCN2)C2CCCCC2)CC1 (centres undefined) | 12.2 µM (active) | 
